From PubChem BioAssay (NCI) come the findings set out here.

Molecules are shown by their SMILES. Where “and” joins values, the source holds several entries; their conditions need not be identical. Identical values can stand only once. The panel holds about 83,000 compounds, 20% with a hit somewhere; the sample as a whole holds those more often.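 Cell lines were cultured in 96-well plates, exposed to a single compound concentration, and assessed for percent growth 48 hours later.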 A number with no mark means an inactive call. Calls of active or inactive are those of the source. The calls were made as follows: active = growth percent below 10; inactive = the rest.

This assay has as its system MDA-MB-468 breast. Nature of the assay: NCI-60 one-dose screen, 48 h (100 = growth as untreated, 0 = no growth, -100 = all killed). The settings on record: 10 µM unless noted.
For the compound `O=C1CSC(=O)N1Cc1cc2ccccc2nc1Cl`, the growth was 97.8%.

For `Cc1onc(-c2ccccc2Cl)c1C(=O)Cl`, the growth was 104%. Consider `Cc1cccc(CNc2c3ccccc3nc3ccccc23)c1`, for which the growth was -0.391% (active). With `O=C(CSc1nnc(-c2ccc(Cl)cc2)o1)Nc1ccc(C(=O)/C=C/c2ccc(Cl)cc2)cc1`, the growth was 116%. `CCOc1c(Br)cc(C2C(C(=O)OC)=CN(C)C=C2C(=O)OC)cc1OC`: the growth was 0.386% (active). As to `O=C1/C(=C/c2ccc(O)cc2)Oc2ccc(Cl)cc21`, the growth was 131%. For the compound `COc1cc(CNCCCN2C(=O)c3ccc4c5c(ccc(c35)C2=O)C(=O)N(CCCNCc2cc(OC)c(OC)c(OC)c2)C4=O)cc(OC)c1OC`, the growth was -93.3% (active). Take `NNc1ccccc1C(=O)O`: the growth was 102%.

Take `CCCCCCCCCCCCCCCCS(=O)(=O)Nc1cc(C(=O)NN)cc(C(=O)NN)c1`: the growth was 45.2%. As for `COC(=O)c1ccc(NC(=O)CSc2nc(-c3ccc(F)cc3)nc3ccccc23)cc1`, the growth is 80.1%.

For `ClC1=C(Cl)C(Cl)=C(Cl)C1=Cc1ccc(Cl)cc1Cl`, the growth was -74.9% (active). Take `NC(=O)c1cccc(-n2ccc3cc(NC(=O)Nc4cc(C(F)(F)F)cc(C(F)(F)F)c4)ccc32)n1`: the growth was 40.7%.

On to `CN(C)CCCn1c2c(c3ncccc3c1=O)C(=O)c1ccccc1-2`, for which the growth was 31.7%. For the compound `CC(C)NS(=O)(=O)c1cccc(-c2ccc3c(=O)n(CCCN)c4c(c3c2)C(=O)c2ccccc2-4)c1`, the growth is 111%.

On to `COC(=O)[C@]12CCC(C)(C)C[C@H]1C1=CC[C@@H]3[C@@]4(C)C/C(=C/c5cccnc5)C(=O)C(C)(C)[C@@H]4CC[C@@]3(C)[C@]1(C)CC2`, for which the growth is -22.5% [100 µM] (active). For the compound `Cc1ccc(C(=O)c2ccc(CC(=O)N=Nc3c(O)[nH]c4ccc(OC(F)(F)F)cc34)n2C)cc1`, the growth was 108%. Regarding `O=C(Nc1nonc1-c1ccccc1)c1ccc(C(F)(F)F)cc1`, the growth is 101%. As for `Oc1c(C(c2ccc(F)cc2)N2CCCCC2)ccc2cncnc12` (stereo not given), the growth was -2.7% (active). Turning to `O=C1Nc2cc(Cl)ccc2/C1=C\c1ccc(OCc2ccccc2)cc1`, the growth was 98.5%. Consider `CCOC(=O)c1cc(CC)sc1NC(=O)CC(C)=O`, for which the growth was 57.2%. The value for `CS(=O)(CCCCN=C=S)=NC(=O)c1c(F)c(F)c(F)c(F)c1F` (stereo not given) was 72.6%; that for `CSc1ccc(N2C(=N)C(=S)N(c3ccc(C)cc3)C2=O)cc1` was 121%.

Consider `CCN(CC)C(CC(=O)c1ccccc1)C(=O)c1ccccc1` (stereo not given), for which the growth was 56.1%. As to `CCCC(=O)NC(c1cccc(N(C)C)c1)c1cc(C)c2cccnc2c1O` (stereo not given), the growth is 24.8%. Under `C=C[Si](OC(C)=O)(OC(C)=O)OC(C)=O` stands 109%; under `CC[C@H](Nc1nc(C)nc(N)c1C#N)c1nc2cccc(NCc3ccc(C(=O)NO)cc3)c2c(=O)n1-c1ccccc1`, -37.1% (active); under `CN1CCN(Cc2ccc(NC(=O)c3cncc(C#Cc4cnc(N)cc4C#N)c3)cc2C(F)(F)F)CC1`, -4.22% (active).

With `CCCCc1nc(/C=N/Nc2nc(Nc3ccccc3)nc(Nc3ccc(S(N)(=O)=O)cc3)n2)c(Cl)[nH]1`, the growth is -12.5% (active).

`CCCCc1n(Cc2ccc3ccccc3c2)cc[n+]1Cc1ccc2ccccc2c1`: the growth is -55.2% (active). Regarding `CC(C)c1cc(C(=O)O)c(O)c(C(C)C)c1.CC(C)c1cc(C(=O)O)c(O)c(C(C)C)c1.[Mn]`, the growth was 120%. With `CN1CCN(CCCOc2cccc3nc(Nc4ccc(F)c(F)c4)ccc23)CC1`, the growth was -67.3% (active). With `CC(=O)Nc1cc(F)cc(C(F)(F)F)c1Cl`, the growth is 86.3%. The value for `COc1cc(C2C3=C(COC3=O)Nc3cc4c(cc32)CCC4)cc2c1OCO2` (stereo not given) was -8.49% (active); that for `COc1cc(/C(C#N)=C/c2ccc3c(c2OC)OCO3)cc2c1OCO2` was 9.19% (active); that for `Cc1cc(C)c(N2C(=O)CC(Sc3ccccc3N)C2=O)c(C)c1` (stereo not given) was 45.6%. Consider `OC(CC(c1ccccc1)c1cccc2ccccc12)(c1ccccc1)c1ccccc1` (stereo not given), for which the growth was 86.3% and 84.5%. For the compound `COc1ccc(-c2c3c(nn2-c2ccc(N)cc2)CCc2cnoc2-3)cc1OC`, the growth was 92.8%. As to `C=C1C(=O)O[C@H]2[C@H]1CC/C(COC(=O)c1cc(OC)c(OC)c(OC)c1)=C\CC[C@@]1(C)O[C@@H]21`, the growth was -33.2% (active). In the case of `CCOC(=O)CCC[P+](c1ccccc1)(c1ccccc1)c1ccccc1`, the growth is 6.56% (active). Turning to `COc1ccc(-n2c(SCc3nnc(NC(=O)c4ccc(Br)cc4)s3)nc3cc(OC)c(OC)cc3c2=O)cc1`, the growth is 93.6%.
